Results taken from PubChem BioAssay.
Active and inactive are the calls of the source.

How the values were obtained:
[1] = E. coli DRC41 culture turbidity changes, primary screen, E. coli filamentation inducer project, strain DRC41, OD650, 48 h (AID 1152);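 note: E. coli MC1000 strain DRC41 lacking acrAB efflux pump and sulA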; conditions: E. coli DRC41 (acrAB sulA), higher = more signal, called active from +8 up or from −8 down
[2] = small-molecule binders of probe aLefty1, primary screen, biochemical, small-molecule microarray, 635/667 nm fluorescence (AID 1153); conditions: higher = more signal;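 note: score merges spot fluorescence with signal-to-noise ratio from the scanned slide images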
[3] = PSAC antagonists in infected red cells, primary screen, cell-based, P. falciparum Indochina, OD700, 1 h (AID 1154); conditions: P. falciparum Indochina infected RBC osmotic lysis, higher = more signal, called active from +8 up or from −8 down
[4] = PSAC antagonists in infected red cells, primary screen, cell-based, P. falciparum Indochina, OD700, 2 h (AID 1155);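 note: lysis reports solute entry through the parasite surface anion channel PSAC; channel blockers reduce lysis of infected cells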; conditions: P. falciparum Indochina infected erythrocytes, osmotic lysis OD700; higher = more signal, called active from +8 up or from −8 down
[5] = osmotic lysis modulators in infected erythrocytes, primary screen, PSAC antagonist project, cell-based, P. falciparum Indochina, OD700, 3 h (AID 1156); conditions: higher = more signal, called active from +8 up or from −8 down
[6] = PSAC antagonists in infected red cells, primary screen, cell-based, P. falciparum Indochina, OD700, 18 h (AID 1157); conditions: P. falciparum Indochina infected erythrocytes, osmotic lysis OD700, 18 h; higher = more signal, called active from +8 up or from −8 down
[7] = modulators of S6 phosphorylation in cells, primary screen, cell-based, A549, cytoblot, luminescence, serum-stimulated (AID 1158); conditions: A549 phospho-S6 cytoblot, 5 h, higher = more signal;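 note: serum-stimulated A549 lung adenocarcinoma cells; signal is phosphorylated S6 detected by cytoblot immunostaining with HRP secondary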
[8] = molecular target: NADPH oxidase 2 (Homo sapiens) (UniProt P04839); assay: NOX2-dependent H2O2 signal modulators, primary screen, NOX inhibitor project, cell-based, HEK293-NOX2, PMA-stimulated, Amplex Red fluorescence (AID 1159); conditions: 45 min, higher = more signal, called active from +8 up or from −8 down; note: test concentration not given here
[9] = molecular target: NADPH oxidase 4 (Homo sapiens) (UniProt Q9NPH5); assay: NOX4-dependent H2O2 signal modulators, primary screen, NOX inhibitor project, cell-based, HEK293-NOX4, tetracycline-induced, Amplex Red fluorescence (AID 1160); conditions: 45 min, higher = more signal, called active from +8 up or from −8 down
[10] = molecular target: NADPH oxidase 5 (Homo sapiens) (UniProt Q96PH1); assay: NOX5-dependent H2O2 signal modulators, primary screen, NOX inhibitor project, cell-based, HEK293-NOX5, Amplex Red fluorescence (AID 1161); conditions: HEK293-NOX5, ionomycin, 45 min, higher = more signal
[11] = A549 cell viability effects, profiling panel, calcein-AM fluorescence, 48 h, basal (AID 1162); conditions: higher = more signal; note: test concentration not given here
[12] = adipocyte viability effects, profiling panel, cell-based, 3T3-L1 adipocytes, calcein-AM fluorescence, 48 h, basal (AID 1163); conditions: 3T3-L1 adipocytes viability, higher = more signal; note: test concentration not given here
[13] = HepG2 cell viability effects, profiling panel, calcein-AM fluorescence, 48 h, basal (AID 1164); conditions: higher = more signal; note: test concentration not given here
[14] = MM1S cell viability effects, profiling panel, calcein-AM fluorescence, 48 h, basal (AID 1165); conditions: higher = more signal;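 note: viability of MM1S multiple myeloma cells under basal unstimulated conditions; test concentration not given here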
[15] = basal RPMI8226 viability, no added stimulus, profiling panel, cell-based, calcein-AM fluorescence, 48 h, PK04 Diversity Set (AID 1166); conditions: RPMI8226 myeloma viability, higher = more signal;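 note: cells grown under basal conditions without added stimulus; test concentration not given here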
[16] = basal HepG2 mitochondrial membrane potential changes, profiling panel, cell-based, JC-1 fluorescence, 24 h, 100 nL compound (AID 1167); conditions: higher = more signal; note: test concentration not given here
[17] = basal 3T3-L1 adipocyte mitochondrial potential changes, profiling panel, cell-based, JC-1 fluorescence, 3T3-L1 adipocytes, 24 h, 100 nL compound (AID 1168); conditions: JC-1 mitochondrial fluorescence, higher = more signal, called active from +8 up or from −8 down; note: test concentration not given here
[18] = basal RPMI8226 mitochondrial membrane potential changes, profiling panel, cell-based, JC-1 fluorescence, 24 h, 100 nL compound (AID 1169); conditions: RPMI8226 myeloma, JC-1 mitochondrial potential fluorescence, higher = more signal; note: test concentration not given here
[19] = basal MM1S mitochondrial membrane potential changes, profiling panel, cell-based, JC-1 fluorescence, 24 h, 100 nL compound (AID 1170); conditions: higher = more signal; note: test concentration not given here
[20] = A549 lung cancer cell viability effects, profiling panel, resazurin fluorescence, 24 h, PK04 Diversity Set (AID 1171); conditions: higher = more signal, called active from +8 up or from −8 down; note: test concentration not given here

Chain of NADPH oxidase 2 (Homo sapiens) (P04839 whole entry, looked up): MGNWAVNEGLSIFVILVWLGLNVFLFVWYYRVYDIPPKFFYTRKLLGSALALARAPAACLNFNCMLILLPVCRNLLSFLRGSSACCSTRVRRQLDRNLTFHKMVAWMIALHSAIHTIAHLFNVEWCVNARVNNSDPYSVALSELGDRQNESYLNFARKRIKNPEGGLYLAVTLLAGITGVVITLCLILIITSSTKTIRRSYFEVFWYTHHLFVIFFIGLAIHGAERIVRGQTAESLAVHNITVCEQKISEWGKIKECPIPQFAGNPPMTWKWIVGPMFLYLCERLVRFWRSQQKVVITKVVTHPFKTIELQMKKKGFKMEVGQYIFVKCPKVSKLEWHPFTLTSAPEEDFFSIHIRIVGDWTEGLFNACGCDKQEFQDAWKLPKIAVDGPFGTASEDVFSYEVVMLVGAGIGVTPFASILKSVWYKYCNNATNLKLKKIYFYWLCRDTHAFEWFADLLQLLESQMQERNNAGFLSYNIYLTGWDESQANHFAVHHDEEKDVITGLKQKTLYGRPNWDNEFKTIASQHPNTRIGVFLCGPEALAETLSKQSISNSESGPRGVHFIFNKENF
Chain of NADPH oxidase 5 (Homo sapiens) (Q96PH1 whole entry, looked up): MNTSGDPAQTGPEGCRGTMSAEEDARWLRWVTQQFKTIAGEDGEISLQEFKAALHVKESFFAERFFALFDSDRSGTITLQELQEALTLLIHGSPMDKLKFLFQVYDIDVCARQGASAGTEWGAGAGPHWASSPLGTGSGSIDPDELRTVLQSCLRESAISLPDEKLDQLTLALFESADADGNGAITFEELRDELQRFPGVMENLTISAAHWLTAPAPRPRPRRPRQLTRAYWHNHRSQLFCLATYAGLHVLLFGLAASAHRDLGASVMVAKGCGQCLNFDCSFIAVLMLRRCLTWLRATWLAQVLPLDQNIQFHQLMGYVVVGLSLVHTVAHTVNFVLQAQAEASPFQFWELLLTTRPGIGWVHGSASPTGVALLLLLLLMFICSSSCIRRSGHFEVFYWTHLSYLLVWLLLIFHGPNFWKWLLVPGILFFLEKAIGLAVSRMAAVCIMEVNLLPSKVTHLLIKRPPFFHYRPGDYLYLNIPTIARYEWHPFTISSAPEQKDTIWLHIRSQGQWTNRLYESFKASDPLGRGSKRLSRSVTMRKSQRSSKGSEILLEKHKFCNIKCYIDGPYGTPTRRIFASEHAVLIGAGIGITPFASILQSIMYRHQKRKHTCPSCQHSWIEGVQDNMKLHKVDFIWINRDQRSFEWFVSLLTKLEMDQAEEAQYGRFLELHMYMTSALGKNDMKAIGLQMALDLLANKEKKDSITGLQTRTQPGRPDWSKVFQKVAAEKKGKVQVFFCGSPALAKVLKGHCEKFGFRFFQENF
Chain of NADPH oxidase 4 (Homo sapiens) (Q9NPH5 whole entry, looked up): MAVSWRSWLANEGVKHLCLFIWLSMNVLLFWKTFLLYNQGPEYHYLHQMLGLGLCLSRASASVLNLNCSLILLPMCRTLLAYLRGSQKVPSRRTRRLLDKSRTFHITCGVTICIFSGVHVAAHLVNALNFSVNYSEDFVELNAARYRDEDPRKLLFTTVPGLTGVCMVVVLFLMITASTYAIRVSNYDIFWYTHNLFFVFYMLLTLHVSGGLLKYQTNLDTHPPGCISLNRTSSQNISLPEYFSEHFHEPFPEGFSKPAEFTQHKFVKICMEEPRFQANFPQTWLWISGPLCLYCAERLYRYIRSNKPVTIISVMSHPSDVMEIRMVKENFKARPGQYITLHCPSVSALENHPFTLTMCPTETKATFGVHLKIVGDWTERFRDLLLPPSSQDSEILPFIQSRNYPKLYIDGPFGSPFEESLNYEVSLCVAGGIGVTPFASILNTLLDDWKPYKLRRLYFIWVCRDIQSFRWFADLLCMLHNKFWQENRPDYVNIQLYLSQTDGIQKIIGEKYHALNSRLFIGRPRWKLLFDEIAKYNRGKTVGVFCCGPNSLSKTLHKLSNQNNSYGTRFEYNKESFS

For CCN(CC)c1ccc(N2CC=CC34O[C@@H]5/C=C\CCC(C)OC(=O)C5[C@H]3C(=O)N(C(CO)C(C)C)[C@@H]4C2=O)cc1 (stereo not given in full), the z-score [1] was 0.295 (inactive), the composite z-score [2] was 0.2 and the z-score [3] was 1.82 (inactive). The z-score [4] was 0.585 (inactive), the z-score [5] was 0.975 (inactive) and the z-score [6] was 0.674 (inactive). For the same compound, the z-score [7] was -0.232, the z-score [8] was 0.398 (inactive) and the z-score [9] was -0.502 (inactive). For the same compound, the z-score [10] was 0.855, the z-score [11] was -0.0553 and the z-score [12] was -1.18. It also gave a z-score [13] of 0.936, a z-score [14] of 1.26 and a z-score [15] of -0.208. The z-score [16] was 0.96, the z-score [17] was -0.118 (inactive) and the z-score [18] was 0.0122. For the same compound, the z-score [19] was 1.01 and the z-score [20] was 0.406 (inactive).

In the case of COc1ccc(C(O)C2C=CC3C(=O)N(C)C(=O)C3N2N2CCCCC2)c2ccccc12 (stereo not given), the z-score [1] is reported as -1.53 (inactive), the composite z-score [2] is reported as 0.517 and the z-score [3] is reported as 1.24 (inactive). For the same compound, the z-score [4] was 1.05 (inactive), the z-score [5] was 1.01 (inactive) and the z-score [6] was 0.778 (inactive). The z-score [7] was -1.08, the z-score [8] was 0.273 (inactive) and the z-score [9] was -1.72 (inactive). The z-score [10] was 1.03, the z-score [11] was -1.01 and the z-score [12] was -1.14. For the same compound, the z-score [13] was -0.086, the z-score [14] was -0.142 and the z-score [15] was 0.768. The z-score [16] was -0.874, the z-score [17] was -1.08 (inactive) and the z-score [18] was -0.0496. For the same compound, the z-score [19] was 0.028 and the z-score [20] was -0.825 (inactive).

In the case of COc1ccc(C(O)C2C=CC3C(=O)N(c4ccccc4)C(=O)C3N2Nc2ccc(C(C)C)cc2)cc1OCc1ccccc1 (stereo not given), the z-score [1] is reported as -3.31 (inactive), the composite z-score [2] is reported as 0.129 and the z-score [3] is reported as 2.07 (inactive). For the same compound, the z-score [4] was 1.62 (inactive), the z-score [5] was -0.167 (inactive) and the z-score [6] was 1.47 (inactive). For the same compound, the z-score [7] was -0.951, the z-score [8] was 0.506 (inactive) and the z-score [9] was -2.55 (inactive). The z-score [10] was -1.22, the z-score [11] was 0.997 and the z-score [12] was -1.42. For the same compound, the z-score [13] was 0.915, the z-score [14] was -0.737 and the z-score [15] was -0.63. The z-score [16] was -0.318, the z-score [17] was -0.116 (inactive) and the z-score [18] was -0.427. The z-score [19] was -0.173 and the z-score [20] was -0.193 (inactive).

In the case of CC(=O)N1Cc2ccccc2C[C@@]2(COC(c3ccc(OCCCO)cc3)=N2)C1=O, the z-score [1] is reported as 2.48 (inactive), the composite z-score [2] is reported as 0.611 and the z-score [3] is reported as 28.1 (active). For the same compound, the z-score [4] was 13.4 (active), the z-score [5] was 2.79 (inactive) and the z-score [6] was 1.7 (inactive). For the same compound, the z-score [7] was 2.28, the z-score [8] was -1 (inactive) and the z-score [9] was 1.74 (inactive). The z-score [10] was -1.24, the z-score [11] was 1.23 and the z-score [12] was 1.93. It also gave a z-score [13] of 2.01, a z-score [14] of -2 and a z-score [15] of 0.151. The z-score [16] was 0.933, the z-score [17] was 1.59 (inactive) and the z-score [18] was -0.894. For the same compound, the z-score [19] was -0.394 and the z-score [20] was 0.89 (inactive).

With COc1ccc(C(O)C2C=CC3C(=O)N(c4ccccc4)C(=O)C3N2Nc2ccccc2F)cc1OCc1ccccc1 (stereo not given) the z-score [1] was -1 (inactive), the composite z-score [2] was 0.5 and the z-score [3] was 9.5 (active). The z-score [4] was 2.5 (inactive), the z-score [5] was 0.361 (inactive) and the z-score [6] was 1.17 (inactive). For the same compound, the z-score [7] was -1.12, the z-score [8] was -1.18 (inactive) and the z-score [9] was -2.79 (inactive). The z-score [10] was -1.17, the z-score [11] was -0.0678 and the z-score [12] was -1.77. The z-score [13] was -0.561, the z-score [14] was 0.0664 and the z-score [15] was -0.43. For the same compound, the z-score [16] was -1.51, the z-score [17] was -0.838 (inactive) and the z-score [18] was -0.75. For the same compound, the z-score [19] was -0.909 and the z-score [20] was -0.179 (inactive).

With C[C@]1(C(=O)NC2CC2)c2ccccc2C(=O)N(Cc2cc(C(F)(F)F)cc(C(F)(F)F)c2)[C@H]1c1ccc(CO)cc1 the z-score [1] was 1.4 (inactive), the composite z-score [2] was 0.0278 and the z-score [3] was 7.52 (inactive). For the same compound, the z-score [4] was 1.18 (inactive), the z-score [5] was 1.26 (inactive) and the z-score [6] was 0.599 (inactive). For the same compound, the z-score [7] was 0.049, the z-score [8] was -1.25 (inactive) and the z-score [9] was 0.222 (inactive). For the same compound, the z-score [10] was 1.06, the z-score [11] was 1.34 and the z-score [12] was 0.254. The z-score [13] was 1.44, the z-score [14] was 0.274 and the z-score [15] was 0.56. For the same compound, the z-score [16] was 2.04, the z-score [17] was -0.0278 (inactive) and the z-score [18] was -0.105. For the same compound, the z-score [19] was -0.262 and the z-score [20] was 0.89 (inactive).

With O=C1NCC(=O)N2[C@@H]1C[C@@H](C(=O)O)[C@H]2c1cccc(OCCO)c1 the z-score [1] was 0.0481 (inactive), the composite z-score [2] was 3.14 and the z-score [3] was 2.24 (inactive). For the same compound, the z-score [4] was 1.34 (inactive), the z-score [5] was -1.22 (inactive) and the z-score [6] was 0.572 (inactive). For the same compound, the z-score [7] was 0.863, the z-score [8] was 0.313 (inactive) and the z-score [9] was 0.281 (inactive). The z-score [10] was 1.62, the z-score [11] was 0.278 and the z-score [12] was -0.856. For the same compound, the z-score [13] was 0.662, the z-score [14] was 0.301 and the z-score [15] was 0.362. The z-score [16] was 2.32, the z-score [17] was -0.16 (inactive) and the z-score [18] was 0.529. For the same compound, the z-score [19] was -0.514 and the z-score [20] was -0.229 (inactive).

With COc1cc(CO)cc(I)c1O[C@H]1C=C(C(=O)NCCO)C[C@@H](N(CCN2CCOCC2)C(=O)C2CCOC2)[C@@H]1O (stereo not given in full) the z-score [1] was 3.66 (inactive), the composite z-score [2] was -0.319 and the z-score [3] was 8.79 (active). The z-score [4] was 1.59 (inactive), the z-score [5] was 1.89 (inactive) and the z-score [6] was 0.427 (inactive). The z-score [7] was 0.432, the z-score [8] was -0.568 (inactive) and the z-score [9] was 1.29 (inactive). The z-score [10] was 0.233, the z-score [11] was 0.736 and the z-score [12] was -0.917. It also gave a z-score [13] of 0.51, a z-score [14] of 0.317 and a z-score [15] of 0.402. The z-score [16] was 1.05, the z-score [17] was 0.57 (inactive) and the z-score [18] was 0.0404. The z-score [19] was 0.684 and the z-score [20] was -0.435 (inactive).

With COc1ccc(CCNC(=O)[C@@]2(Sc3ccc(C)cc3)CC(=O)N(C3CCCCC3)[C@@H]2c2ccc(CO)cc2I)cc1 the z-score [1] was -0.0948 (inactive), the composite z-score [2] was 0.0889 and the z-score [3] was 2.91 (inactive). For the same compound, the z-score [4] was 0.547 (inactive), the z-score [5] was -0.325 (inactive) and the z-score [6] was 0.252 (inactive). The z-score [7] was -0.012, the z-score [8] was 0.573 (inactive) and the z-score [9] was 0.672 (inactive). For the same compound, the z-score [10] was 2.1, the z-score [11] was 1.06 and the z-score [12] was -0.475. It also gave a z-score [13] of -0.242, a z-score [14] of -2.14 and a z-score [15] of -2.93. For the same compound, the z-score [16] was -0.836, the z-score [17] was -0.792 (inactive) and the z-score [18] was -0.632. The z-score [19] was -1.33 and the z-score [20] was 1.11 (inactive).
